SUMO Mot1 rescue: inhibitors of SUMOylation pathway: yeast Mot1-301 growth rescue | 320,000 tested, 1% active | growth rescue, % at 18.8 µM | S. cerevisiae Mot1-301 growth rescue, ATP luminescence, 38.5C; percent above DMSO median, 100 means doubled;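 active = every valid replicate shows activation above 250% relative to neutral control wells; inactive = the rest, any valid replicate at or below 250%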
Glyco luc inh: N-linked glycosylation inhibition | D54 ERlucT glycosylation luciferase reporter, 24 h; percent of 100 nM tunicamycin response | reporter increase, % at 12.5 µM | 360,000 tested, 0.23% active;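 active = mean luciferase reporter signal, scaled so untreated is 0 and the glycosylation-blocking control 100, at or above a set limit in every replicate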;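 note: luciferase carries N-glycosylation sites so blocking glycosylation raises the light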
CDK5 inh: blocks human CDK5/p35 kinase activity | Q00535+Q15078 | Recombinant CDK5/p35, ADP-Glo luminescence, 60 min | inhibition, % at 10 µM | 330,000 tested, 0.01% active | AID 488839;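 active = highest replicate inhibition of at least 50% and at least 75% of replicates reaching 50%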
ALR H2O2 inh: blocks human ALR sulfhydryl oxidase activity; purified ALR, DTT oxidation, H2O2 HRP-luminol luminescence; P55789; 290,000 tested, 3.8% active; inhibition, % (test concentration not listed);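 active = mean replicate inhibition above about 79%, with every replicate also reaching it, limit read from the data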
Target sequence (P55789 whole entry, looked up): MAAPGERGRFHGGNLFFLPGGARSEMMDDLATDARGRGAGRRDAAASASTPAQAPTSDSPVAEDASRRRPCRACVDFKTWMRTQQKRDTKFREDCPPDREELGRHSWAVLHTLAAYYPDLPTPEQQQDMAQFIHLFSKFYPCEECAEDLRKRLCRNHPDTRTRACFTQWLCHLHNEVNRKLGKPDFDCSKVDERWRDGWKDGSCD
CASP6 VEID inh: blocks human caspase-6 cleavage activity; AID 686996; inhibition, % at 12.5 µM; 350,000 tested, 0.53% active; purified caspase-6, Z-VEID-R110 cleavage fluorescence;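 active = mean inhibition across replicates at least about 35%, with every replicate also reaching that limit, limit read from the data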
Target sequence (P55212 24-179 limits assumed): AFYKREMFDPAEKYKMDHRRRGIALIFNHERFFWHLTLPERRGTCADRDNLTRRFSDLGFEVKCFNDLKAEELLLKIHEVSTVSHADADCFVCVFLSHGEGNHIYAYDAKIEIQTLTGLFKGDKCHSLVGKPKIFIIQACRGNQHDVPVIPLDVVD
Target sequence (P55212 194-293 limits assumed): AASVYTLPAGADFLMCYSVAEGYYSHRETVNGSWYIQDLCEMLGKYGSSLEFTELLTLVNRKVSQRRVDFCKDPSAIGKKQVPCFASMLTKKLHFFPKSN
NSD2 inh: inhibitors of human histone methyltransferase NSD2; 310,000 tested, 0.54% active; O96028; NSD2 peptide methylation, AlphaScreen, 120 min; inhibition, % at 12.5 µM; in the data active = inhibition above about 50%
Yeast Mot1 SUMO: yeast SUMO pathway inhibition in dose response. AID 493004. shares compounds with SUMO Mot1 rescue. growth activity, percent, % at 42 µM. S. cerevisiae Mot1-301 galactose growth, ATP luminescence, 24 h; -100 = growth of slx-deleted rescue strain. 2,300 tested, under 10 active;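 active = Signal drops as the depositor expects, and the fitted half-maximal dose is no more than ten times the top valid tested dose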;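 note: more negative values mean stronger growth rescue toward the control strain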
Of the large screens only hits and unclear results are named; the others gave an inactive call (follow-up assays come after a bar, where shown). Sampled rows, rich in hits. Any-hit rate of the full collection: about 3.9%.

C/C=C/c1cnc2c(c1)C(=O)N([C@@H](C)CO)C[C@H](C)[C@@H](CN(C)Cc1ccncc1)O2	none (no result: SUMO Mot1 rescue, Glyco luc inh, CDK5 inh, ALR H2O2 inh, NSD2 inh)
Cc1noc(C)c1NC(=O)Nc1ccc2c(c1)C(=O)N([C@H](C)CO)C[C@H](C)[C@H](CN(C)CC1CCCCC1)OCCCC[C@@H](C)O2	none (no result: SUMO Mot1 rescue, Glyco luc inh, CDK5 inh, ALR H2O2 inh, NSD2 inh)
CCC1CCCCN1C(=O)CSc1nc2c([nH]c3ccccc32)c(=O)n1C (configuration not stated)	SUMO Mot1 rescue 631.1 (no result: CASP6 VEID inh) | Yeast Mot1 SUMO inactive
CCC(C)c1ccc(S(=O)(=O)N2CCN(C(=O)COc3ccc4c(C)cc(=O)oc4c3)CC2)cc1 (configuration not stated)	SUMO Mot1 rescue 524.1 (no result: CASP6 VEID inh) | Yeast Mot1 SUMO inactive
CCCN(CC1CC1)C(=O)COc1ccccc1C(=O)NCc1ccccc1	SUMO Mot1 rescue 802 | Yeast Mot1 SUMO inactive
C[C@H]1CN([C@@H](C)CO)C(=O)c2cc(Br)cnc2O[C@@H]1CN(C)C(=O)Nc1ccccc1	none (no result: SUMO Mot1 rescue, Glyco luc inh, CDK5 inh, ALR H2O2 inh, NSD2 inh)
COc1ccccc1NC(=O)COC(=O)c1c[nH]c(=O)[nH]c1=O	none (no result: ALR H2O2 inh)
Fc1ccc(CSc2nnc(-c3ccncc3)o2)cc1	none
CC(=O)OCC(OC(C)=O)C(OC(C)=O)C(OC(C)=O)C(=O)Nc1ccccc1 (configuration not stated)	SUMO Mot1 rescue 386 | Yeast Mot1 SUMO inactive
COc1ccc(NC(=O)N(C)C[C@@H]2Oc3c(NC(=O)C4CCOCC4)cccc3C(=O)N([C@H](C)CO)C[C@H]2C)cc1	none (no result: SUMO Mot1 rescue, Glyco luc inh, CDK5 inh, ALR H2O2 inh, NSD2 inh)
CCC(c1nc2ccccc2c(=O)n1-c1nc2ccccc2s1)N1C(=O)c2ccccc2C1=O (configuration not stated)	SUMO Mot1 rescue 358.9 (no result: CASP6 VEID inh) | Yeast Mot1 SUMO inactive
COc1ccccc1NC(=O)Nc1ccc2c(c1)C(=O)N(C)C[C@H](OC)[C@@H](C)CN[C@@H](C)CO2	none (no result: SUMO Mot1 rescue, Glyco luc inh, CDK5 inh, ALR H2O2 inh, NSD2 inh)
CN(C)C(=O)C[C@@H]1C[C@H]2c3cc(NS(=O)(=O)c4ccccc4)ccc3O[C@H]2[C@H](CO)O1	none (no result: SUMO Mot1 rescue, Glyco luc inh, CDK5 inh, ALR H2O2 inh, NSD2 inh)
O=C(Nc1nnc(-c2ccco2)o1)c1ccc(S(=O)(=O)N2CCCC2)cc1	SUMO Mot1 rescue 473.7 | Yeast Mot1 SUMO inactive
O=C(C[C@@H]1C[C@H]2c3cc(NC(=O)NC4CCCC4)ccc3O[C@H]2[C@H](CO)O1)NCc1ccc(-c2ccccc2)cc1	none (no result: SUMO Mot1 rescue, Glyco luc inh, CDK5 inh, ALR H2O2 inh, NSD2 inh)
CCOc1ccccc1/C=N\Nc1cnn(Cc2ccccc2)c(=O)c1Cl	SUMO Mot1 rescue active | Yeast Mot1 SUMO inactive
Oc1ccccc1C=NN1CCCCCC1	none (no result: SUMO Mot1 rescue, ALR H2O2 inh)
CCCSc1nnc(NC(=O)CSc2sc3c(O)cc(=O)[nH]c3c2C#N)s1	SUMO Mot1 rescue 754.0, ALR H2O2 inh inconclusive, CASP6 VEID inh 45.2 | Yeast Mot1 SUMO inactive
Cc1cccc(/C=N/NC(=O)Cc2cccs2)c1	SUMO Mot1 rescue 908.2 | Yeast Mot1 SUMO inactive
COc1ccccc1NC(=O)NCCc1c[nH]c2ccccc12	SUMO Mot1 rescue 839.8 (no result: ALR H2O2 inh) | Yeast Mot1 SUMO inactive
O=C(O)c1ccc(S(=O)(=O)N2CCN(c3ccccn3)CC2)cc1	SUMO Mot1 rescue 763 | Yeast Mot1 SUMO inactive
CCCCn1c(/N=C/c2ccc3c(c2)OCO3)nc2ccccc21	SUMO Mot1 rescue 577 (no result: CASP6 VEID inh) | Yeast Mot1 SUMO inactive
CCC(C)N1C(=O)CN(C2CCCCCC2)C(=O)C1c1ccccc1F (configuration not stated)	SUMO Mot1 rescue 422 | Yeast Mot1 SUMO inactive
COc1ccc(C(=O)Nc2ccccc2C(=O)NCCN2CCOCC2)cc1OC	SUMO Mot1 rescue 424.1 | Yeast Mot1 SUMO inactive
CC(=O)Nc1cccc(OCC(=O)NS(=O)(=O)c2ccc(C)cc2)c1	SUMO Mot1 rescue 846 | Yeast Mot1 SUMO inactive
COc1cccc(NC(=O)C[C@H]2CC[C@H]3[C@@H](COc4ccc(NC(=O)C5CCOCC5)cc4C(=O)N3C)O2)c1	none (no result: SUMO Mot1 rescue, Glyco luc inh, CDK5 inh, ALR H2O2 inh, NSD2 inh)
c1ccc(C(c2ccccc2)N2CCN(C(c3ccccn3)c3nnnn3C3CCCC3)CC2)cc1 (configuration not stated)	SUMO Mot1 rescue active (no result: ALR H2O2 inh, CASP6 VEID inh, NSD2 inh) | Yeast Mot1 SUMO inactive
COc1ccc(NC(=O)N2CCCCN3[C@H](CO)[C@@H](c4ccc(C#CCC(C)C)cc4)[C@@H]3C2)cc1	none (no result: SUMO Mot1 rescue, Glyco luc inh, CDK5 inh, ALR H2O2 inh, NSD2 inh)
Cc1ccccc1-c1nnc(SCc2ccc(F)cc2)o1	SUMO Mot1 rescue active | Yeast Mot1 SUMO inactive
COc1nc(-c2ccccc2)ccc1-c1noc(-c2ccccc2)n1	SUMO Mot1 rescue 558 (no result: CASP6 VEID inh) | Yeast Mot1 SUMO inactive
Cc1nc(CCNC(=O)c2ccccc2)cs1	SUMO Mot1 rescue 641.2 (no result: CASP6 VEID inh) | Yeast Mot1 SUMO inactive
C[C@H]1CN([C@@H](C)CO)S(=O)(=O)c2ccc(C3=CCCC3)cc2O[C@H]1CN(C)C	none (no result: SUMO Mot1 rescue, Glyco luc inh, CDK5 inh, ALR H2O2 inh, NSD2 inh)
CC(C)NC(=O)Nc1cccc2c1O[C@@H](CN(C)Cc1ccc(-c3ccccc3)cc1)[C@@H](C)CN([C@H](C)CO)C2=O	none (no result: SUMO Mot1 rescue, Glyco luc inh, CDK5 inh, ALR H2O2 inh, NSD2 inh)
N=c1sccn1CC(=O)Nc1cccc(S(N)(=O)=O)c1	SUMO Mot1 rescue 489 | Yeast Mot1 SUMO inactive
O=C1CSC(c2cccnc2)N1C1CCCCC1 (configuration not stated)	none (no result: CASP6 VEID inh)
COc1ccccc1NC(=O)c1nn(C)cc1Br	SUMO Mot1 rescue 668.6 (no result: CASP6 VEID inh) | Yeast Mot1 SUMO inactive
Cc1cc(-c2ccccc2)n(-c2ccc(C(=O)NC(C)C)cc2)n1	SUMO Mot1 rescue 645 (no result: CASP6 VEID inh) | Yeast Mot1 SUMO inactive
COC(=O)c1ccc(CN2CCN(C3CCCCC3)C(CCO)C2)cc1 (configuration not stated)	SUMO Mot1 rescue 403 | Yeast Mot1 SUMO inactive
CN(C)CC(=O)N1CC2(C1)[C@H](c1ccccc1)[C@@H](CO)N2S(=O)(=O)c1ccccc1	none (no result: SUMO Mot1 rescue, Glyco luc inh, CDK5 inh, ALR H2O2 inh, NSD2 inh)
Cc1c(C(=O)OCC(=O)Nc2ccc(S(N)(=O)=O)cc2)oc2c1ccc1ccccc12	SUMO Mot1 rescue 500 | Yeast Mot1 SUMO inactive
O=C(CSCc1ccc(Cl)cc1)NN=C1CCCC1	none
Cc1ccc(S(=O)(=O)N(C)C[C@@H]2OCCCC[C@@H](C)Oc3ccc(NC(=O)Nc4ccccc4)cc3C(=O)N([C@H](C)CO)C[C@H]2C)cc1	none (no result: SUMO Mot1 rescue, Glyco luc inh, CDK5 inh, ALR H2O2 inh, NSD2 inh)
CCOC(=O)c1c(C)[nH]c(O)c1C=Nc1ccccc1	SUMO Mot1 rescue 883 (no result: CASP6 VEID inh) | Yeast Mot1 SUMO inactive
C=CCNc1nc2ccccc2c(=O)[nH]1	none
N#CC1=C(SCC(=O)NCc2ccccc2)NC(=O)CC1c1ccco1 (configuration not stated)	none (no result: CASP6 VEID inh)
O=C1NC(Cc2c[nH]c3ccccc23)C(=O)N1Cc1ccc(CN2C(=O)NC(Cc3c[nH]c4ccccc34)C2=O)cc1 (configuration not stated)	SUMO Mot1 rescue 571.5 (no result: ALR H2O2 inh, NSD2 inh) | Yeast Mot1 SUMO inactive
Cc1cc(=O)oc(C)c1C(=O)Nc1ccc(Cl)cn1	SUMO Mot1 rescue 421 (no result: CASP6 VEID inh) | Yeast Mot1 SUMO inactive
COc1ccccc1-c1cnc2c(c1)C(=O)N([C@H](C)CO)C[C@@H](C)[C@@H](CN(C)C(C)=O)O2	none (no result: SUMO Mot1 rescue, Glyco luc inh, CDK5 inh, ALR H2O2 inh, NSD2 inh)
O=C(O)c1ccccc1C(=O)NCc1ccc(F)cc1	none (no result: CASP6 VEID inh)
